# An excerpt weighted towards active compounds, which were near 4.4% of everything screened.
# p53ts 32C kill: qHTS Screen for Compounds that Selectively Target Cancer Cells with p53 Mutations: Cytotoxicity of p53ts Cells at the Permissive Temperature | Potency, µM (highest dose often 46.1 µM), without a hit: at the highest dose activity change, negative = cytotoxicity, actives largely listed as cytotoxic | AID 924, 2007 | actives 0.93% (n = 130,000) | H1299-p53A138V at 32C, ATP luminescence viability, 24 h;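 note: 0% = DMSO and -100% = full killing by reference compound; nearly all actives have a fitted effect of over 55% in size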
#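 H1299-p53 A138V cells (temperature-sensitive p53) exposed 24 h to up to 46 uM compound at 32C, where p53 is wild-type in conformation. Viability read as ATP luminescence and normalised to DMSO and 100 uM tamoxifen. AC50 fitted with the Hill equation.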
# p53ts 39C kill: qHTS Screen for Compounds that Selectively Target Cancer Cells with p53 Mutations: Cytotoxicity of p53ts Cells at the Nonpermissive Temperature | actives 1.5% (n = 130,000) | Potency, µM (highest dose often 46.1 µM), inactives show at the top dose activity change, negative = cell killing, actives largely listed as cytotoxic | H1299-p53A138V viability at 39C, ATP luminescence, 24 h; note: nearly all actives have a fitted effect of over 55% in size
# 12-hLO inh: qHTS Assay for Inhibitors of 12-hLO (12-human lipoxygenase); AID 1452, 2008; Polyunsaturated fatty acid lipoxygenase ALOX12 (Homo sapiens), P18054; actives 0.12% (n = 150,000); purified 12-hLO, xylenol orange hydroperoxide absorbance; Potency, µM (doses to about 57.1 µM), for inactives: top-dose activity change, negative = inhibition, hits mostly inhibitors; note: nearly all actives have a fitted effect of over 55% in size
# Target sequence (P18054 whole entry, looked up): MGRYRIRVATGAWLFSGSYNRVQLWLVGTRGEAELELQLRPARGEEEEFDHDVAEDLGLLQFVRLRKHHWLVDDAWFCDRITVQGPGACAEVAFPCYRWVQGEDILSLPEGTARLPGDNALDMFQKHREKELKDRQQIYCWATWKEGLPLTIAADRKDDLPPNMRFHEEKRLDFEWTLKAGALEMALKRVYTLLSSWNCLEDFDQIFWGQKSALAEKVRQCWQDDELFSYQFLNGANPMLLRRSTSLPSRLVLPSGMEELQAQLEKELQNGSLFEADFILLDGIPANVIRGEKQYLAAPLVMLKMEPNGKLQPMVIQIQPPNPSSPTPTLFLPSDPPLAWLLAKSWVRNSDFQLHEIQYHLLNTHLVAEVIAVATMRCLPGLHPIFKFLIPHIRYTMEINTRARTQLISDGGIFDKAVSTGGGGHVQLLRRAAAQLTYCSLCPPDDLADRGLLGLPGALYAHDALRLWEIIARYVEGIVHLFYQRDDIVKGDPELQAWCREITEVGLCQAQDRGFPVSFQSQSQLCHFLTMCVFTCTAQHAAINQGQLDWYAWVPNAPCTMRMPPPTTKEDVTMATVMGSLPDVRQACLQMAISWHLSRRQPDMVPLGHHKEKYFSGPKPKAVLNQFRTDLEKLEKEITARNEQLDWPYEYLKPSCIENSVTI
#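 Xylenol orange chromogenic assay: hydroperoxide from 12hLO oxidises Fe(II), giving red-shifted Fe(III)-XO absorbance. Conditions: 150 nM enzyme, 40 uM arachidonic acid, 25 mM Hepes pH 7.0, 0.01% Triton X-100, 30 min, room temperature.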
# HPGD inh: qHTS Assay for Inhibitors of HPGD (15-Hydroxyprostaglandin Dehydrogenase); actives 4.3% (n = 150,000); 15-hydroxyprostaglandin dehydrogenase [NAD(+)] (Homo sapiens), P15428; AID 894, 2007; Potency, µM, for inactives: at the highest dose activity change, negative = inhibition, actives largely listed as inhibitors; purified HPGD, NADH fluorescence kinetic, PGE2 substrate; active = well fitted inhibition curve with a large enough effect, not every such curve was filed as active; inconclusive = small, poorly fitted or top-dose-only effect, or another doubt; inactive = no such curve, though single readings can be large or run the other way
#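 20 nM HPGD preincubated 15 min at room temperature with compound in 50 mM Tris-HCl pH 8, 0.01% Tween 20. Started with 1 mM NAD+ and 30 uM prostaglandin E2; NADH fluorescence (360/450 nm) read 5 times over 30-s intervals, last minus first.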
# An asterisk follows results filed as active; u = inconclusive; x = not tested or not shown; ! = not confirmed by another sample; [ ] = another dose, or the depositor's remark. Unless noted, calls come from the whole dose curve; as a rule, active = well fitted curve in the direction sought with a large enough effect; inconclusive = small, poorly fitted or top-dose-only effect, or another doubt; inactive = no such curve, though single readings can be large; an effect the other way counts as inactive or inconclusive. Unless noted, % is set by controls: 0 for no effect and ±100 for the full control effect; potency is the fitted concentration of half-maximal effect.
SMILES,p53ts 32C kill,p53ts 39C kill,12-hLO inh,HPGD inh
COc1cccc(C(=O)N2c3nc(-c4ccco4)nn3C3(CCCCC3)[C@@H]3CCCC[C@@H]32)c1,6%,3%,x,x
COc1ccc(NC(=O)CC2C(=O)N(c3ccc(F)cc3)C(=O)N2Cc2cccnc2)cc1 (stereo not drawn),-1%,-10%,x,x
COc1ccc(NC(=S)NNC(=O)COc2ccc(Cl)cc2Cl)cc1,x,x,-5%,4.5µM*
Clc1cc(Br)ccc1OCCN1CCOCC1,x,x,-4%,-10%
O=C(NC1CCCCC1)c1nc2c(nnn2Cc2ccccc2Cl)c(=O)[nH]1,0%,12%,3%,4.5µM*
COc1ccc(CNC(=O)c2ccccc2[N+](=O)[O-])cc1,x,x,-23%,11µM*
C=CCNC(=O)CSc1nc2cc(C(=O)OCC)ccc2n1CC,x,x,1%,25µM*
COc1ccc(C2CC(c3c(O)cc(C)oc3=O)=NCCS2)c(OC)c1 (stereo not drawn),4µM*,2.5µM*,-21%,16µM*
Cc1noc(NS(=O)(=O)c2ccc(NC(=O)COc3ccc(Cl)cc3Cl)cc2)c1C,10%,-9%,-21%,16µM*
S=c1nc(-c2nc(=S)[nH]c3c2CCCCCCCCCC3)c2c([nH]1)CCCCCCCCCC2,2%[9.22 µM],5%[9.22 µM],1%[11.4 µM],-8%
COc1ccc(OC)c(CNC(=O)c2cc(-c3ccc(Cl)s3)nc3ccccc23)c1,2%,-7%,x,x
CCOc1ccc(-c2cccc(NS(=O)(=O)c3ccc(C)s3)c2)nn1,-9%,-8%,x,x
Cc1cc2c(cc1S(=O)(=O)Nc1cccc(Cl)c1C)OCCN2C,7%,11%,x,x
CCn1c(SCc2ccc(C(=O)Nc3nccs3)cc2)nnc1-c1ccc(N)cc1,x,x,4%,-22%
O=C(Nc1ccc(CCC(=O)N2CCCC2)cc1)c1ncn[nH]1,-5%,-10%,-2%,28µM*
CCN(CC)S(=O)(=O)c1cccc(-c2n[nH]c(=S)n2/N=C/c2ccc(Br)cc2)c1,x,x,-1%,14µM*
COc1ccc2c(c1)[n+]([O-])c(/C(C)=N/NC(N)=S)c(C)[n+]2[O-],6%[9.22 µM],3%[9.22 µM],3%[11.4 µM],x
CCOC(=O)N1CCN(CCC(=O)Nc2cccc(F)c2)CC1,-6%,20%,x,x
COc1cc(-c2ccc(N=Nc3ccc4c(S(=O)(=O)O)cc(S(=O)(=O)O)c(N)c4c3O)c(OC)c2)ccc1N=Nc1ccc2c(S(=O)(=O)O)cc(S(=O)(=O)O)c(N)c2c1O,u,10µM*!,-6%,14µM*
CCSc1nc(-c2ccccc2OC)nc2c1Cc1c(CO)cnc(C)c1O2,-11%,-18%,x,x
CC(Sc1nnc(NCc2ccccc2)s1)C(=O)Nc1ccc2c(c1)C(=O)c1ccccc1C2=O (stereo not drawn),x,x,-3%,14µM*
O=C(N/N=C/c1ccc(OCC(=O)N2CCCCC2)cc1)c1ccccc1O,x,x,-4%,22µM*
O=C(CN1CCN(Cc2ccccc2Cl)C1=O)NC1CCCCCC1,-6%,-8%,2%,-2%
O=C(CSc1nc2ccc(NC(=O)C3CCCCC3)cc2s1)NCC1CCCO1 (stereo not drawn),x,x,3%,28µM*
CN1OC2C(=O)N(c3ccccc3)C(=O)C2C1c1ccc(F)cc1 (stereo not drawn),x,x,0%,x
SMILES,p53ts 32C kill,p53ts 39C kill,12-hLO inh,HPGD inh
COCCNC(=O)Nc1cc(C(=O)NCc2ccc(C(C)C)cc2)ccc1N1CCCC1,-3%,-1%,x,x
CCN(CC)S(=O)(=O)c1cccc(-c2n[nH]c(=S)n2/N=C/c2ccc(OC(F)F)cc2)c1,x,x,-16%,3.2µM*
Cc1ccc(CSc2nc3c(c(=O)[nH]2)C(c2ccncc2)C2=C(CCCC2=O)N3)cc1 (stereo not drawn),2%,20%,-2%,-8%
Cc1cc2oc(C(=O)Nc3ccc(S(=O)(=O)Nc4nccs4)cc3)cc(=O)c2cc1Cl,x,21%,1%,32µM*
Oc1ccc(/C=N/Nc2ncc(Br)cn2)c(O)c1,x,x,-4%,u
O=C(OCn1nnc2ccccc2c1=O)c1cc(-c2ccccc2Cl)nc2ccccc12,-1%,-5%,-1%,-17%
CCC(C)NC(=O)Cn1c(=O)n(-c2ccc(OC)c(OC)c2)c(=O)c2ccccc21 (stereo not drawn),-1%,17%,x,x
COc1cccc(Cn2c(=O)c(-c3cn(C)c4ccccc34)nc3cnc(N4CCNCC4)nc32)c1,-10%,-18%,x,x
O=C(CCCc1nc2ccccc2s1)NCc1ccccc1F,x,x,1%,32µM*
Cc1c(C(=O)N2CCC(c3nc4ccccc4s3)CC2)oc2ccc(Cl)cc12,-4%,6%,x,x
CS(=O)(=O)N(CC(=O)Nc1ccc(Br)cc1)c1ccccc1Br,12%,-6%,x,x

# Screens deposited in PubChem BioAssay by National Center for Advancing Translational Sciences (NCATS).
